Test [1] in a line: resazurin metabolic signal in HepG2 cells – cell-based, resazurin fluorescence, 24 h, PK04 Diversity Set, profiling panel (AID 1172). Also: test concentration not given here. The note with it: HepG2 viability, higher = more signal. (Resazurin is reduced to fluorescent resorufin, in cell work by metabolically active cells.)
Test [2] in a line: budding yeast growth changes without added modifier – OD600, strain BY4716, 24 h, basal condition, primary screen (AID 1173). The settings on record: S. cerevisiae BY4716 growth, OD600, 24 h; higher = more signal, called active from +8 up or from −8 down.
The nature of test [3]: viability profiling in MM1S myeloma cells – cell-based, resazurin fluorescence, basal, 24 h, PK04 Diversity Set, profiling panel (AID 1174).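 Also: MM1S multiple myeloma cell line; test concentration not given here.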 The note with it: higher = more signal, called active from +8 up or from −8 down.
Test [4] has as its target Dihydroorotate dehydrogenase (quinone), mitochondrial (Plasmodium falciparum (isolate 3D7)) (UniProt Q08210). The test can be described thus: inhibition of P. falciparum DHODH – biochemical, C-terminal His tag, absorbance 600 nm, primary screen (AID 1175).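 Also: recombinant parasite enzyme with a five histidine tag at its C terminus; test concentration not given here.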 The settings on record: PfDHODH enzyme, DCIP absorbance 600 nm; higher = more signal, called active from +8 up or from −8 down.

The nature of test [5]: inhibition of PAO1 biofilm formation – strain PAO1, LB-PBS medium, absorbance 600 nm, primary screen (AID 1176). Also: test concentration not given here. The settings on record: P. aeruginosa PAO1 growth/biofilm, A600, 12 h; higher = more signal.
Test [6] in a line: growth modulation of vineyard yeast isolate – strain RM11-1a, OD600, basal, 24 h, primary screen (AID 1177).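 Also: cultures grown under basal conditions with no added stressor; test concentration not given here.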 The settings on record: S. cerevisiae RM11-1a growth, OD600, 24 h; higher = more signal, called active from +8 up or from −8 down.
A short description of test [7]: growth of efflux-deficient E. coli DRC39 – strain DRC39, OD650, 24 h, E. coli filamentation inducers, primary screen (AID 1178).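 Also: growth measured as culture turbidity by optical density at 650 nm; test concentration not given here.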 The settings on record: E. coli DRC39 acrAB, higher = more signal, called active from +8 up or from −8 down.
Test [8] in a line: growth of efflux-deficient E. coli DRC39 – strain DRC39, OD650, 48 h, E. coli filamentation inducers, primary screen (AID 1179).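 Also: screen aims at cell division blockers that make cells filament.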 The settings on record: E. coli DRC39 delta-acrAB growth, higher = more signal, called active from +8 up or from −8 down.
A short description of test [9]: viability profiling in RPMI8226 myeloma cells – cell-based, resazurin fluorescence, basal, 24 h, PK04 Diversity Set, profiling panel (AID 1180).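 Also: RPMI8826 multiple myeloma cell line at 5000 cells per well; test concentration not given here.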 The settings on record: higher = more signal.
In test [10] the target is E3 ubiquitin-protein ligase XIAP (Homo sapiens) (UniProt P98170). Nature of the test: small molecules binding XIAP protein – biophysical, small-molecule microarray, fluorescence 635 nm, primary screen (AID 1181).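 Also: score merges 667 nm emission and signal to noise over triplicate slides.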 The settings on record: higher = more signal.

Calls of active or inactive are those of the source. Unless noted, no rule for the calls is given here.

Results on 13 compounds are retold here after PubChem BioAssay.

E3 ubiquitin-protein ligase XIAP (Homo sapiens), sequence (P98170 whole entry, looked up): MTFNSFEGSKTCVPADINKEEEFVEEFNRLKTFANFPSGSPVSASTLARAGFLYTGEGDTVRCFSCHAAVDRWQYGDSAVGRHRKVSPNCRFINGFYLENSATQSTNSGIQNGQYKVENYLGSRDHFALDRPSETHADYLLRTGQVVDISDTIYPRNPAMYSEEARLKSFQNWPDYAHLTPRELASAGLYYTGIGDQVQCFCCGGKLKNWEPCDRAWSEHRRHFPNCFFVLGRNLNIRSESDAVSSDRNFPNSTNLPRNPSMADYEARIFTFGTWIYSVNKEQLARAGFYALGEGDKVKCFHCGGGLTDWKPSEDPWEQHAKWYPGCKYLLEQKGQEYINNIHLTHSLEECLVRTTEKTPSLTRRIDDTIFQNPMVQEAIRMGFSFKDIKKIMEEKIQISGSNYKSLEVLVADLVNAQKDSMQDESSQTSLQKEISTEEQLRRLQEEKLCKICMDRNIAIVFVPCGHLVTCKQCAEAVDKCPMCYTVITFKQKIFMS
Dihydroorotate dehydrogenase (quinone), mitochondrial (Plasmodium falciparum (isolate 3D7)), sequence (Q08210 whole entry, looked up): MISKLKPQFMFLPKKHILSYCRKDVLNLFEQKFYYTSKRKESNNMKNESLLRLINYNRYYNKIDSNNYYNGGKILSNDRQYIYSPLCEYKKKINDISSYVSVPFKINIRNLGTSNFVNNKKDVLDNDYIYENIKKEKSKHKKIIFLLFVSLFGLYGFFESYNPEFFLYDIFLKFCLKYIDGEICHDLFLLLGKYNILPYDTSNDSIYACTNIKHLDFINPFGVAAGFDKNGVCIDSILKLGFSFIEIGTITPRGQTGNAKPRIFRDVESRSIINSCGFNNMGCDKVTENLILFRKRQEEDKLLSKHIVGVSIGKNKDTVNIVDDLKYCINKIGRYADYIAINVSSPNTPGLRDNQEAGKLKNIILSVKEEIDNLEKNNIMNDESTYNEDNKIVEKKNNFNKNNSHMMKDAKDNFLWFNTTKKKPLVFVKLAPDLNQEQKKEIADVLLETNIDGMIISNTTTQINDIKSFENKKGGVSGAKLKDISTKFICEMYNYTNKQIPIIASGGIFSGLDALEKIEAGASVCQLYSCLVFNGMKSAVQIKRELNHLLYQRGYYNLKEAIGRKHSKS

As to `COC(=O)[C@@]1(Cc2ccc(OC)cc2)[C@H]2c3cc(C(=O)N4CCCC4)n(Cc4ccsc4Br)c3C[C@H]2CN1C(=O)c1ccccc1`, the z-score in test [1] is -1.78; in [2], 0.567 (inactive); in test [3], -8.06 (active); in [5], 0.576 (inactive); in test [6] it was -0.0289 (inactive); in test [7], -0.0187 (inactive). For the same compound, the z-score in test [8] is 0.126 (inactive); in test [9], -4.31. Moreover, the results for the composite z-score in test [4] and in test [10] were 0.276 (inactive) and 0.244, respectively.
Consider `COCCOC(=O)N1C(=O)[C@@]2(c3cc(C#CC4=CCCCC4)ccc31)[C@H](C(=O)Nc1nc3ccccc3s1)[C@H]1C(=O)O[C@H](c3ccccc3)[C@H](c3ccccc3)N1[C@@H]2c1ccccc1OCCO`, for which the z-score in test [1] is 0.444; in test [2], 0.794 (inactive); in test [3], -0.386 (inactive); in test [5], 1.16 (inactive); in [6], 1.99 (inactive); in test [7] it was -0.653 (inactive). Also, the z-score is -0.883 (inactive) in test [8] and -0.575 in [9]. The composite z-score is 1.37 (inactive) in test [4] and -0.05 in test [10].
With `COC(=O)[C@@]1(Cc2ccc(F)cc2)[C@H]2c3cc(C(=O)N4CCCC4)n(Cc4ccc(C)o4)c3C[C@H]2CN1C(=O)c1ccccc1`, the z-score is -0.814 in test [1]; 0.707 (inactive) in test [2]; -6.17 (inactive) in test [3]; -0.595 (inactive) in test [5]; 0.544 (inactive) in test [6]; -0.201 (inactive) in test [7]. For the same compound, the z-score in test [8] was 0.548 (inactive); in test [9] it was -5.35. The composite z-score in test [4] was -1.04 (inactive); in [10], 0.0623.
On to `COC(=O)c1c(CC[C@@H](CO)NC(=O)N2CCC[C@H]2Cn2cc(-c3ccccn3)nn2)oc(C(C)=O)c1C(=O)OC`, for which the z-score in [1] was 0.422; in [2] it was -0.835 (inactive); in test [3] it was 0.608 (inactive); in test [5], -0.252 (inactive); in test [6] it was -1.19 (inactive); in [7] it was 1.28 (inactive). The z-score was 0.835 (inactive) in test [8] and 0.426 in [9]. Besides, the composite z-score was -0.492 (inactive) in test [4] and -0.0351 in test [10].
As to `CCC(CC)C(O)C1C=CC2C(=O)N(C)C(=O)C2N1Nc1ccccc1` (stereo not given), the z-score in [1] was -0.138; in [2], -0.692 (inactive); in [3], -0.193 (inactive); in test [5] it was 1.12 (inactive); in [6], -0.0874 (inactive); in test [7], -0.53 (inactive). For the same compound, the values for the z-score in test [8] and in test [9] were -0.662 (inactive) and 0.257, respectively. In addition, the composite z-score in test [4] is -0.546 (inactive); in test [10], 0.661.
Regarding `Cc1ccc(C(C)CC(O)C2C=CC3C(=O)N(C)C(=O)C3N2NC(=O)OC(C)(C)C)o1` (stereo not given), the z-score was -0.427 in test [1]; -0.626 (inactive) in [2]; -0.076 (inactive) in [3]; 0.434 (inactive) in test [5]; 0.66 (inactive) in [6]; -0.107 (inactive) in [7]. Also, the values for the z-score in test [8] and in test [9] were -0.354 (inactive) and 0.0437, respectively. For the same compound, the composite z-score in test [4] is -0.166 (inactive); in test [10], 0.12.
With `C=C(CCCC)C(=O)CC[C@H](OC(=O)c1cccnc1)c1ccccc1OCCO`, the z-score in [1] was 0.619; in test [2], -0.716 (inactive); in [3] it was -2.19 (inactive); in [5], -0.317 (inactive); in [6] it was -1.61 (inactive); in test [7], 0.836 (inactive). The z-score in [8] was -0.0762 (inactive); in test [9], -2.29. Further, the composite z-score is -0.363 (inactive) in [4] and 0.0374 in test [10].
As for `COCCOC(=O)N1C(=O)[C@@]2(c3cc(C#CC4=CCCCC4)ccc31)[C@H](C(=O)Nc1nc3ccccc3s1)[C@H]1C(=O)O[C@H](c3ccccc3)[C@H](c3ccccc3)N1[C@@H]2c1ccc(OCCO)cc1`, the z-score in [1] is 0.366; in test [2], 1.05 (inactive); in test [3] it was 0.295 (inactive); in test [5] it was 4.33 (inactive); in [6], 2.51 (inactive); in test [7], -1.26 (inactive). The z-score is -2.09 (inactive) in [8] and -0.0984 in test [9]. Also, the composite z-score in test [4] was 0.0498 (inactive); in [10] it was -0.106.
Regarding `COc1ccc(CCN2C(=O)[C@@]3(Cc4ccccc42)c2ccccc2C(=O)N(Cc2ccccc2C(F)(F)F)[C@H]3c2ccc(CO)cc2)cc1`, the z-score in test [1] is -0.104; in [2], 0.512 (inactive); in test [3], 0.35 (inactive); in [5] it was 0.31 (inactive); in test [6], -0.443 (inactive); in test [7], -0.0813 (inactive). Further, the z-score in [8] was -0.374 (inactive); in test [9], -0.816. The composite z-score was -21.6 (active) in [4] and -0.0102 in test [10].
For the compound `NCCCCCNC(=O)[C@@H]1C[C@@H]2C(=O)N[C@@H](Cc3ccccc3)C(=O)N2[C@@H]1c1cccc(OCCO)c1`, the z-score was -0.837 in [1]; 1.04 (inactive) in test [2]; -0.104 (inactive) in test [3]; 0.174 (inactive) in test [5]; 0.606 (inactive) in test [6]; -0.297 (inactive) in test [7]. Moreover, the z-score is -0.457 (inactive) in [8] and -0.603 in [9]. Moreover, the composite z-score in test [4] was 0.251 (inactive); in [10], 0.416.
Turning to `CCCCCN1CC=CC23O[C@@H]4/C=C\CCCOC(=O)C4[C@H]2C(=O)N(CCCO)[C@@H]3C1=O` (stereo not given in full), the z-score in test [1] is 1.15; in test [2] it was -1.26 (inactive); in test [3] it was 1.21 (inactive); in [5] it was 0.661 (inactive); in [6], -1.32 (inactive); in test [7], 0.581 (inactive). The z-score is 0.025 (inactive) in test [8] and 1.72 in [9]. For the same compound, the composite z-score in [4] is -1.37 (inactive); in [10], 0.239.
On to `COc1ccc(CCNC(=O)[C@@H]2c3ccccc3C(=O)N(C3Cc4ccccc4C3)[C@H]2c2ccc(CO)cc2)cc1`, for which the z-score in test [1] was 0.763; in [2], 0.594 (inactive); in [3], -0.642 (inactive); in test [5] it was 0.292 (inactive); in [6] it was 0.205 (inactive); in test [7], -0.195 (inactive). In addition, the z-score is 0.121 (inactive) in test [8] and -0.303 in [9]. Further, the composite z-score in test [4] is 0.441 (inactive); in test [10], 0.126.
Consider `CC(C)(C)C(=O)N[C@@H](c1ccc(Cl)cc1)[C@]1(C)C[C@H]1C1CCCCC1`, for which the z-score is -0.608 in test [1]; -0.507 (inactive) in [2]; -0.385 (inactive) in test [3]; 1.03 (inactive) in [5]; 0.473 (inactive) in test [6]; -0.196 (inactive) in test [7]. Besides, the z-score was -0.27 (inactive) in test [8] and -0.231 in test [9]. In addition, the composite z-score is -0.554 (inactive) in test [4] and 0.261 in [10].
